Laboratory results: PubChem BioAssay AID1159580 (chemical genetic matrix, 2015)
About 2,000 (36%) of roughly 5,500 compounds were called active. Inconclusive results (about 18%) are left out. Cut-off read from the data, not from the text of the source: active = normalized growth mostly below about 0.91 (no sharp cut-off); inconclusive = no clear call, values can overlap the other calls; inactive = mostly above about 0.92. The list shows a part of the results.

Test: chemical genetic growth profiling, strain panel (AID 1159580);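 note: tested at 20 µM; growth read once vehicle control cultures reached saturation at 30 °C; 1 = growth at the plate median or of vehicle wells; lower values mean less growth of the strain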
Settings: S. cerevisiae deletion strains, growth OD
[1] = locus YMR307W, strain GAS1, active compounds read low
[2] = locus YNL128W, strain TEP1, active compounds read low
[3] = locus YPL055C, strain LGE1, active compounds read low

Measured: normalized growth

O=c1oc2ccccc2cc1O
inactive: locus YAL021C, strain ccr4, active compounds read low 0.986 | locus YAL026C, strain drs2, active compounds read low 0.975 | locus YAL030W, strain snc1, active compounds read low 0.993 | locus YBL061C, strain skt5, active compounds read low 0.993 | locus YBR009C, strain hhf1, active compounds read low 1 | locus YBR021W, strain FUR4, active compounds read low 1.03 | locus YBR023C, strain chs3, active compounds read low 0.993 | locus YBR171W, strain sec66, active compounds read low 0.977 | locus YBR229C, strain ROT2, active compounds read low 1.03 | locus YBR231C, strain swc5, active compounds read low 1.01 | locus YBR279W, strain paf1, active compounds read low 0.994 | locus YCL011C, strain gbp2, active compounds read low 1.01 | locus YCL016C, strain dcc1, active compounds read low 0.999 | locus YCL029C, strain bik1, active compounds read low 1.02 | locus YCL061C, strain MRC1, active compounds read low 0.991 | locus YCL069W, strain vba3, active compounds read low 0.968 | locus YCR088W, strain abp1, active compounds read low 0.986 | locus YDL005C, strain med2, active compounds read low 0.986 | locus YDL035C, strain GPR1, active compounds read low 1.06 | locus YDL040C, strain nat1, active compounds read low 0.994 | locus YDL074C, strain BRE1, active compounds read low 1.13 | locus YDL101C, strain DUN1, active compounds read low 1.01 | locus YDL134C, strain PPH21, active compounds read low 1.07 | locus YDL185W, strain tfp1, active compounds read low 0.998 | locus YDL192W, strain arf1, active compounds read low 1.03 | locus YDR001C, strain nth1, active compounds read low 0.984 | locus YDR069C, strain doa4, active compounds read low 0.991 | locus YDR101C, strain arx1, active compounds read low 0.991 | locus YDR137W, strain rgp1, active compounds read low 0.969 | locus YDR159W, strain sac3, active compounds read low 1.03 | locus YDR162C, strain NBP2, active compounds read low 1.04 | locus YDR195W, strain ref2 1.01 | locus YDR297W, strain sur2, active compounds read low 0.989 | locus YDR318W, strain mcm21, active compounds read low 0.995 | locus YDR334W, strain swr1, active compounds read low 0.96 | locus YDR335W, strain msn5, active compounds read low 1 | locus YDR388W, active compounds read low 0.992 | locus YDR392W, strain spt3, active compounds read low 0.983 | locus YDR502C, strain sam2, active compounds read low 0.986 | locus YEL003W, strain gim4, active compounds read low 0.993 | locus YEL037C, strain rad23, active compounds read low 0.979 | locus YEL061C, strain CIN8 (second series), active compounds read low 0.976 | locus YER015W, strain faa2, active compounds read low 1.01 | locus YER016W, strain bim1, active compounds read low 1 | locus YER110C, active compounds read low 0.974 | locus YER111C, strain swi4, active compounds read low 0.988 | locus YER155C, strain BEM2 (second series), active compounds read low 0.989 | locus YER155C, strain BEM2, active compounds read low 1.02 | locus YER167W, strain BCK2, active compounds read low 1.03 | locus YFR010W, strain ubp6, active compounds read low 0.963 | locus YGL078C, strain dbp3, active compounds read low 0.953 | locus YGL086W, strain mad1, active compounds read low 0.994 | locus YGL167C, strain pmr1, active compounds read low 0.99 | locus YGL173C, strain kem1, active compounds read low 0.996 | locus YGL227W, strain vid30, active compounds read low 0.995 | locus YGL240W, strain doc1, active compounds read low 0.984 | locus YGL248W, strain PDE1, active compounds read low 1.04 | locus YGL253W, strain hxk2, active compounds read low 0.994 | locus YGR135W, strain pre9, active compounds read low 0.969 | locus YGR252W, strain gcn5, active compounds read low 0.924 | locus YHR013C, strain ard1, active compounds read low 1.04 | locus YHR027C, strain rpn1, active compounds read low 0.986 | locus YHR079C, strain IRE1 (second series), active compounds read low 0.986 | locus YHR094C, strain hxt1, active compounds read low 0.989 | locus YHR129C, strain ARP1, active compounds read low 1.06 | locus YHR142W, strain chs7, active compounds read low 0.974 | locus YHR200W, strain rpn10, active compounds read low 0.983 | locus YIL066C, strain RNR3, active compounds read low 1.04 | locus YIL073C, strain SPO22, active compounds read low 1.08 | locus YIL125W, strain kgd1, active compounds read low 1 | locus YIR030C, strain dcg1, active compounds read low 1 | locus YJL092W, strain hpr5, active compounds read low 0.987 | locus YJL095W, strain BCK1 (second series), active compounds read low 0.982 | locus YJL095W, strain BCK1, active compounds read low 1.11 | locus YJL115W, strain asf1, active compounds read low 0.98 | locus YJL129C, strain trk1, active compounds read low 0.989 | locus YJL134W, strain LCB3, active compounds read low 1.02 | locus YJL154C, strain vps35, active compounds read low 0.987 | locus YJL164C, strain tpk1, active compounds read low 0.99 | locus YJL166W, strain qcr8, active compounds read low 0.992 | locus YJL168C, strain set2, active compounds read low 0.989 | locus YJL187C, strain SWE1 (second series), active compounds read low 1.03 | locus YJL187C, strain SWE1, active compounds read low 0.996 | locus YKL009W, strain mrt4, active compounds read low 0.937 | locus YKL068W, active compounds read low 0.978 | locus YKL085W, strain MDH1 (second series), active compounds read low 0.99 | locus YKL085W, strain MDH1, active compounds read low 0.99 | locus YKL160W, strain elf1, active compounds read low 1.01 | locus YKL190W, strain CNB1, active compounds read low 1.04 | locus YKR001C, strain vps1, active compounds read low 1.02 | locus YKR026C, strain gcn3, active compounds read low 0.988 | locus YKR091W, strain srl3, active compounds read low 0.994 | locus YLL001W, strain dnm1, active compounds read low 0.985 | locus YLL026W, active compounds read low 1 | locus YLL041C, strain sdh2, active compounds read low 1.01 | locus YLR027C, strain aat2, active compounds read low 1.01 | locus YLR039C, strain RIC1, active compounds read low 1.16 | locus YLR058C, strain SHM2, active compounds read low 1.04 | locus YLR102C, strain apc9, active compounds read low 1.01 | locus YLR221C, strain rsa3, active compounds read low 1 | locus YLR258W, strain gsy2, active compounds read low 0.987 | locus YLR262C, strain YPT6 (second series), active compounds read low 0.898 | locus YLR262C, strain YPT6, active compounds read low 1.07 | locus YLR268W, strain sec22, active compounds read low 0.997 | locus YLR320W, strain mms22, active compounds read low 1 | locus YLR342W, strain FKS1 (second series), active compounds read low 1.04 | locus YLR342W, strain FKS1, active compounds read low 0.985 | locus YLR357W, strain rsc2, active compounds read low 1 | locus YLR370C, strain arc18, active compounds read low 0.983 | locus YLR371W, strain rom2, active compounds read low 1.02 | locus YLR384C, strain iki3, active compounds read low 1 | locus YLR418C, strain cdc73, active compounds read low 1.11 | locus YML016C, strain PPZ1, active compounds read low 1.03 | locus YML032C, strain rad52, active compounds read low 0.995 | locus YML120C, strain ndi1, active compounds read low 0.981 | locus YML124C, strain tub3, active compounds read low 1.01 | locus YMR058W, strain fet3, active compounds read low 0.984 | locus YMR078C, strain ctf18, active compounds read low 0.985 | locus YMR125W, strain sto1, active compounds read low 0.972 | locus YMR129W, active compounds read low 1 | locus YMR205C, strain PFK2, active compounds read low 1.01 | locus YMR223W, strain ubp8, active compounds read low 1 | locus YMR231W, strain pep5, active compounds read low 0.977 | [1] 1.3 | locus YNL067W, strain RPL9B, active compounds read low 1.03 | locus YNL071W, strain lat1, active compounds read low 0.978 | [2] 1.03 | locus YNL209W, strain ssb2, active compounds read low 0.998 | locus YNL233W, strain BNI4, active compounds read low 1.08 | locus YNL248C, strain rpa49, active compounds read low 0.958 | locus YNL250W, strain rad50, active compounds read low 1.01 | locus YNL271C, strain bni1, active compounds read low 0.987 | locus YNL298W, strain CLA4, active compounds read low 0.993 | locus YNL307C, strain MCK1, active compounds read low 1 | locus YNL322C, strain KRE1 (second series), active compounds read low 0.989 | locus YNR049C, strain mso1, active compounds read low 0.998 | locus YNR052C, strain pop2, active compounds read low 0.948 | locus YOL012C, strain htz1 1.2 | locus YOL147C, strain pex11, active compounds read low 1 | locus YOR001W, strain rrp6, active compounds read low 0.985 | locus YOR061W, strain CKA2, active compounds read low 1.02 | locus YOR069W, strain VPS5, active compounds read low 1.02 | locus YOR070C, strain gyp1, active compounds read low 0.997 | locus YOR080W, strain dia2, active compounds read low 0.984 | locus YOR083W, strain WHI5, active compounds read low 0.986 | locus YOR106W, strain vam3, active compounds read low 0.946 | locus YOR136W, strain idh2, active compounds read low 0.985 | locus YOR144C, strain elg1, active compounds read low 0.996 | locus YOR184W, strain ser1, active compounds read low 0.98 | locus YOR265W, strain rbl2, active compounds read low 0.992 | locus YOR270C, strain vph1, active compounds read low 0.87 | locus YOR290C, strain snf2, active compounds read low 0.984 | locus YOR316C, strain cot1, active compounds read low 0.991 | locus YPL051W, strain arl3, active compounds read low 0.997 | [3] 1.13 | locus YPL078C, strain atp4, active compounds read low 0.966 | locus YPL106C, strain sse1, active compounds read low 0.988 | locus YPL240C, strain hsp82, active compounds read low 0.997 | locus YPL241C, strain CIN2, active compounds read low 1.04 | locus YPR119W, strain clb2, active compounds read low 1.01 | locus YPR141C, strain kar3, active compounds read low 1 | locus YPR163C, strain tif3, active compounds read low 1 | locus YPR167C, strain met16, active compounds read low 0.993 | strain wtn01, active compounds read low 0.984

COc1cc2c(CCNC(C)=O)c[nH]c2cc1O
inactive: locus YAL013W, strain DEP1, active compounds read low 1.02 | locus YAL040C, strain CLN3, active compounds read low 1.01 | locus YCL061C, strain MRC1 (second series), active compounds read low 1.01 | locus YDR150W, strain NUM1, active compounds read low 1.01 | locus YDR363W, strain ESC2, active compounds read low 1.02 | locus YER002W, strain NOP16, active compounds read low 1.02 | locus YGR078C, strain PAC10, active compounds read low 1 | locus YJR075W, strain HOC1, active compounds read low 1.02 | [1] 1 | [2] 1.02 | locus YNL175C, strain NOP13, active compounds read low 0.998 | locus YNL197C, strain WHI3, active compounds read low 1.02 | locus YNL224C, strain SQS1, active compounds read low 0.996 | locus YOR083W, strain WHI5 (second series), active compounds read low 1 | [3] 1.02
